Among all 320,000 compounds or so, about 2,100 (0.66%) were called active. Not shown: some 53% with an inconclusive outcome. This is one part of a sample in which actives are shown more often than they occur. Calls follow the shape of the dose curve; as a rule, active = well fitted inhibition curve with a large enough effect in the signal ratio, with a control signal flat (not every such curve was filed as active); inconclusive = small, poorly fitted or top-dose-only effect, or effect the other way, or a change in a side signal; inactive = flat fitted curve, though single readings scatter; the % refers to the signal ratio.
Potency is read from the fitted curve at half-maximal effect.

This experiment is described as follows: qHTS Assay for Lipid Storage Modulators in Drosophila S3 Cells.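 As to cell number change: cells counted by Cell Tracker Red CMTPX staining in the red channel.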 As to lipid storage change, negative = inhibition: % is scaled to controls: 0 for no effect and ±100 for the full control effect. The note with it: BODIPY lipid droplet fluorescence, 18-24 h, cells fed with added oleic acid; cell number change: measured here: cell count max response; series mostly up to 46.1 µM; lipid storage change, negative = inhibition: at the top concentration. The text has this: NIH Molecular Libraries Probe Production Centers Network [MLPCN] NIH Chemical Genomics Center [NCGC] MLPCN Grant: 1 R03 MH085686-01 Assay Submitter (PI): Beller, Mathias; Max-Planck-Institut fur Biophysikalische Chemie NCGC Assay Overview: Storing lipids as a reservoir for energy or the anabolism of elementary metabolites is a common feature of probably all cells and is conserved from bacteria to humans. The universal cellular lipid storage organelle is the so-called lipid storage droplet (LD). Although ubiquitous, LDs share a simple structure composed of a hydrophobic core that harbors the storage lipids, which is shielded by a droplet-specific phospholipid monolayer to which proteins are attached. The current model of LD biogenesis involves an incorporation of the lipid core into the membrane leaflets of the endoplasmic reticulum (ER) followed by a subsequent budding-like maturation of a LD, which ultimately pinches off. Once released, LD volume can increase by localized lipogenesis or fusion of existing droplet. Storage lipids are re-mobilized enzymatically by lipase activity. Lipase regulation in the adipocyte is heavily studied and involves multiple components including catecholamine signaling, the LD-associated proteins Perilipin and comparative gene identification (CGI-58) and at least two lipases named hormone sensitive lipase (HSL) and adipocyte triglyceride lipase (ATGL). LD regulation outside of the adipocyte is poorly understood and only few components are known. However, there is an urgent need to learn more about ectopic fat depots as mislocalized storage of lipids, for example in the liver or muscle, is an eminent health problem associated with insulin resistance or the metabolic syndrome. We developed a laser-scanning cytometer assay to enable 1,536-well screening and combined the results of the small molecules screen with an RNAi database based on lipid storage.
Triacsin C (Sigma-Aldrich T-4540), an inhibitor of long-chain fatty acyl CoA synthetase that blocks synthesis of triglycerides, was used as a positive control for lipid under-storage. A total of 23 nL of compound solution of different concentrations were transferred to the assay plates using a Kalypsys pin tool equipped with a 1,536-pin array containing 10-nL slotted pins (FP1S10, 0.457-mm diameter, 50.8 mm long; V&P Scientific). One microliter of oleic acid (400 uM) was added, and the plate was lidded with stainless steel rubber gasket lined lids containing pinholes. […] Fluorescence was detected by excitation of the fluorophores with a 488-nm laser on an Acumen Explorer (TTP Lab Tech). The total intensity in channel 2 (500-530 nm) reflected lipid droplet accumulation. Cells were detected using channel 3 (575-640 nm) with 5-um width and 100-um depth filters. The ratio of the number of objects in PMT channel 2 over the number of objects in PMT channel 3 was also calculated. Percent activity was computed relative to an internal control (100% inhibited lipid droplet deposition due to the presence of 20 uM Triacsin C), which was added to 32 wells/plate.
As for `Cc1ccccc1OCC(=O)OCC(=O)N1CCCc2ccccc21`, the result was inactive.
Regarding `COC(=O)C1=CN(c2cccc(C(F)(F)F)c2)C=C(C(=O)OC)C1c1ccc(O)c(OC)c1`, the “lipid storage change, negative = inhibition” value was 2.64% (inactive) and the cell number change is -17.2%.
Take `C=CCn1c(SC(C)CC)nc(O)cc1=O` (stereo unspecified): the outcome was inactive.
As for `CCCn1c(-c2ccc(OC)cc2)nc2c(=O)n(C)c(=O)[nH]c21`, the Potency is 29.1 µM (active) and the cell number change was 11.6%.
As for `O=C(Cn1nc(Cc2cccnc2)c2ccccc2c1=O)Nc1cccnc1Cl`, the “lipid storage change, negative = inhibition” value was 3.38% (inactive) and the cell number change is 1.33%.
For `COc1ccc(-c2cc(=O)oc3cc(OCc4nn[nH]n4)ccc23)cc1` the same measures were 11.3% (inactive) and 14.9%.
For `CN(C)c1ccc(C(=O)/C=C/c2cccnc2)cc1` the same measures were -2.87% (inactive) and -3.58%.
As to `COc1cccc(N2C(=NC(=O)CCC3CCCC3)SC3CS(=O)(=O)CC32)c1` (stereo unspecified), the Potency is 11.6 µM (active) and the cell number change stood at 4.89%.
With `O=C(/C=C/c1cccnc1)c1ccc([N+](=O)[O-])cc1`, the “lipid storage change, negative = inhibition” value is -21.5% (inactive) and the cell number change turned out to be 10.1%.
Take `CCc1ccc(N2C(=O)C3NN=C(C(=O)OCc4ccccc4)C3C2=O)cc1` (stereo unspecified): the “lipid storage change, negative = inhibition” value was -5.22% (inactive) and the cell number change is 22.8%.
The corresponding values for `COc1cccc(-c2nc(=S)c3c(o2)CCCC3)c1` are 2.96% (inactive) and 9.57%.
The corresponding values for `O=C(Nc1ccc(OCC(=O)N2CCOCC2)cc1)c1cncc(Br)c1` are -3.23% (inactive) and 9.01%.
For `Cc1ccc(NC(=O)c2ccccc2OCc2c(C)noc2C)cc1S(=O)(=O)N(C)C` the same measures were 3.93% (inactive) and -11.7%.
Consider `CC(=O)NCCC1CCN(C(=O)C2CCC(=O)N(C3CCCC3)C2)CC1` (stereo unspecified), for which the outcome was inactive and the cell number change came out at 0.283%.
For the compound `CC1(C)COCN1C(=O)c1ccc(C#N)cc1`, the “lipid storage change, negative = inhibition” value was -2.88% (inactive) and the cell number change was determined as 5.63%.
For `CC1(C)CSC(=NCc2ccccc2)N1C(=O)c1cccc([N+](=O)[O-])c1` the same measures were 8.87% (inactive) and 13.5%.
For `Cc1cccc(C(=O)OC2CCOC2=O)c1O` (stereo unspecified), the Potency is 0.731 µM (active) and the cell number change is 4.5%.
Turning to `OCCN1CCN(c2cc(C(F)(F)F)nc3c(F)cccc23)CC1`, the outcome was inactive and the cell number change is 16.3%.
For `Cc1ccccc1C(=O)NC1CCN(Cc2nnnn2C(C)(C)C)CC1`, the “lipid storage change, negative = inhibition” value is 4.79% (inactive).
For the compound `Cc1c(C(=O)N(Cc2ccc(Cl)cc2)C2CCS(=O)(=O)C2)oc2ccccc12` (stereo unspecified), the Potency is 9.2 µM (active) and the cell number change was -19.8%.
As for `C=CCOc1ccc(-c2nc3c(c(=O)[nH]c(=O)n3CCC)n2CCCC)cc1`, the Potency was 2.91 µM (active) and the cell number change is 22.5%.
For the compound `CCN(C(=O)CSc1nnc(-c2ccccc2)n1C)C1CCS(=O)(=O)C1` (stereo unspecified), the compound was classed as inactive.
For the compound `COc1cc(OC)c(NC(=O)C(=O)CC(=O)c2ccc(C)cc2C)cc1Cl`, the “lipid storage change, negative = inhibition” value was -15.5% (inactive) and the cell number change is -12.6%.
`c1ccc2c(N3CCCCC3)nnc(N3CCCCC3)c2c1`: the Potency is 23.1 µM (active) and the cell number change was 9%.
Regarding `O=C(NCCOc1ccccc1)c1cc([N+](=O)[O-])ccc1N1CCOCC1`, the “lipid storage change, negative = inhibition” value is 1.04% (inactive) and the cell number change was -1.71%.
With `CCCC(=O)CN1C(=O)C2(OCCO2)c2ccccc21`, the “lipid storage change, negative = inhibition” value was 16.7% (inactive) and the cell number change came out at -15.8%.
Take `CC1CCC2(CC1)NC(=O)N(CC(=O)Nc1ccc3c(c1)CCC3)C2=O` (stereo unspecified): the “lipid storage change, negative = inhibition” value was 13% (inactive) and the cell number change came to -0.637%.
Turning to `O=C(NCc1ccccn1)c1ccc2c(=O)n3nc(Nc4ccccc4)sc3nc2c1`, the Potency was 4.11 µM (active).
In the case of `Cc1ccc(NC(=O)COC(=O)c2ccc(C)c(S(=O)(=O)N3CCOCC3)c2)cc1`, the “lipid storage change, negative = inhibition” value was 1.82% (inactive) and the cell number change was found to be 6.4%.
For `CCOC(=O)c1sc2nc(C)nc(SCC(=O)N(CC)C3CCS(=O)(=O)C3)c2c1C` (stereo unspecified) the same measures were 1.68% (inactive) and -1.32%.
For `CCCOc1ccccc1C(=O)N(Cc1ccco1)C1CCS(=O)(=O)C1` (stereo unspecified) the same measures were -5.58% (inactive) and -17.8%.
Take `N#Cc1cccc(NC(=O)COC(=O)CCc2ccc(S(=O)(=O)N3CCOCC3)cc2)c1`: the “lipid storage change, negative = inhibition” value was 7.64% (inactive) and the cell number change was 0.933%.
Turning to `S=c1[nH]nc(COc2ccc3ccccc3c2)o1`, the “lipid storage change, negative = inhibition” value was 7.14% (inactive) and the cell number change was found to be -7.51%.
The corresponding values for `O=C(Cn1cccc1C(=O)c1ccccc1)NCCCN1CCOCC1` are 4.62% (inactive) and -0.598%.
Consider `Cc1nn(CC(=O)NCc2cccnc2)c(C)c1[N+](=O)[O-]`, for which the “lipid storage change, negative = inhibition” value is 4.48% (inactive) and the cell number change stood at 15.3%.
For `CN(C)CCCCOc1ccccc1-c1ccccc1` the same measures were -7.9% (inactive) and -4.23%.
Take `Cc1nc(N2CCCCC2)sc1C(=O)c1cccc([N+](=O)[O-])c1`: the “lipid storage change, negative = inhibition” value is -23.7% (inactive) and the cell number change was -2.77%.
Take `Cc1ccc(S(=O)(=O)Nc2ccc3c(c2)nc(CCN2CCN(c4ccccn4)CC2)n3C)cc1`: the Potency is 16.4 µM (active) and the cell number change was 24.4%.
In the case of `CC1CN(C(=O)c2ccc(COc3ccc4ccccc4c3)o2)CC(C)O1` (stereo unspecified), the “lipid storage change, negative = inhibition” value was 17.9% (inactive) and the cell number change is 18.9%.
For `CCCOc1ccc(C(C)=O)cc1CC(C(=O)OCC)C(=O)OCC` the same measures were 0.302% (inactive) and 1.14%.
Turning to `CCc1ccc(NC(=O)CCC(=O)Nc2nnc(C(F)(F)F)s2)cc1`, the outcome was inactive and the cell number change was 24.4%.
`O=C1c2ccccc2C(=O)N1Cc1ccccc1F`: the Potency was 29.1 µM (active) and the cell number change is 22.2%.
As to `S=c1[nH]nc(-c2cc(-c3ccccc3)n[nH]2)n1/N=C/C=C/c1ccccc1`, the “lipid storage change, negative = inhibition” value was -0.135% (inactive) and the cell number change came out at 5.92%.
As for `COc1cc(NC(=O)c2cccc([N+](=O)[O-])c2)ccc1NC(=O)c1ccco1`, the “lipid storage change, negative = inhibition” value is -17.8% (inactive) and the cell number change was -8.46%.
For `COc1cc(C(=O)NCCOc2cc(C)cc(C)c2)cc(OC)c1OC` the same measures were 0.714% (inactive) and 3%.
The corresponding values for `COc1ccc(/C=N/Nc2nnc(-c3ncc[nH]3)c3ccccc23)cc1` are -8.98% (inactive) and -1.94%.
`CCC(=O)Oc1ccc2oc(=O)cc(C)c2c1`: the “lipid storage change, negative = inhibition” value was 12.6% (inactive) and the cell number change was -1.41%.
For `Cc1cc(O)c(C(C)C)cc1NC1=NS(=O)(=O)c2ccccc21` the same measures were -22.4% (inactive) and -1.35%.

The values above are taken from PubChem BioAssay AID2685 (National Center for Advancing Translational Sciences (NCATS), 2010).
